Laboratory results reported in PubChem BioAssay (Tox21).
Results filed as inconclusive are left out. Where a call stands in place of a potency, no number is given. A number with no mark means an inactive call. The source made the active and inactive calls. Calls follow the shape of the dose curve; as a rule, active = well fitted cell-killing curve with a large enough effect in the repeat runs; inconclusive = weak or mixed curves, or effect the other way; inactive = no such curve, though single readings can be large or run the other way.
Potency is read from the fitted curve at half-maximal effect.

Assay: qHTS assay to identify small molecule agonists of the farnesoid-X-receptor (FXR) signaling pathway - cell viability counter screen (AID 743218); also: nearly all actives have a fitted effect of over 45% in size
Conditions: FXR-bla HEK293T viability, CellTiter-Glo luminescence, 16 h; series mostly up to 62.6 µM
Description: U.S. Tox21 Program National Center for Advancing Translational Sciences [NCATS] NIH Chemical Genomics Center [NCGC] U.S. Environmental Protection Agency [EPA] National Institutes of Environmental Health Sciences [NIEHS] National Toxicology Program [NTP] U.S. Food and Drug Administration [FDA] Tox21 Assay Overview: The farnesoid-X-receptor (FXR), a nuclear hormone receptor, is highly expressed in liver, intestine, kidney and adrenal cortex. Natural ligands of FXR are the bile acids (Cholic acid, Chenodeoxy cholic acid etc). FXR is an important regulator of diverse metabolic pathways, including the bile acid homeostasis, lipid and glucose metabolisms. FXR regulates the expression of target genes by binding either as a monomer or as a heterodimer with the retinoid X receptor (RXR). Numerous studies have reported that FXR exerts protective function during cholestasis, diabetes, liver regeneration, and cancer. To identify compounds that activate FXR signaling, GeneBLAzer FXR-UAS-bla HEK 293T cell line (Invitrogen, Carlsbad, CA) containing a beta-lactamase reporter gene under the control of a UAS response element was used to screen the Tox21 10K compound library. The cytotoxicity of the Tox21 compound library against the FXR-bla cell line was tested in parallel by measuring the cell viability using CellTiter-Glo assay in the same wells.
Tox21 Assay Protocol Summary: FXR-bla cells were dispensed at 5000 cells/5uL/well in 1536-well black wall/clear bottom plates using a Multidrop Combi (Thermo Fisher Scientific, Waltham, MA) dispenser. After the assay plates were incubated at 37 C and 5% CO2 for 5 h, 23 nL of compounds dissolved in DMSO, positive controls or DMSO only was transferred to the assay plate by a Pintool station (Kalypsys, San Diego, CA). The assay plates were incubated at 37C for 16 h. After 1 uL of LiveBLAzerTM B/G FRET substrate was added using a Bioraptr Flying Reagent Dispenser (FRD) workstation (Beckman Coulter, Indianapolis, IN), the plates were incubated at room temperature for 2 h, and fluorescence intensity was measured by an Envision plate reader (PerkinElmer, Shelton, CT). For cell viability readout that measures cytotoxicity, 4uL/well of CellTiter-Glo reagent was added into the assay plates using a Bioraptr FRD. After 30 min incubation at room temperature, the luminescence intensity in the plates was measured using a ViewLux plate reader (PerkinElmer).
With CCC(C)O (stereo not given) the Potency was “inactive”.
In the case of CCOC(=O)c1cccnc1, the Potency is reported as “inactive”.
For CC(C)(COC(=O)c1ccccc1)COC(=O)c1ccccc1, the Potency was “inactive”.
For CCOC(=O)C(O)c1ccccc1 (stereo not given), the Potency was “inactive”.
For CNC(=O)CN(CCN(CCN(CC(=O)[O-])CC(=O)NC)CC(=O)[O-])CC(=O)[O-].O.[Gd+3], the Potency was “inactive”.
In the case of O=C(O)CNCC(=O)O, the viability change, negative = cytotoxic is reported as -1.74% [at 5.95 µM].
For CCCn1cnc2c1c(=O)n(CCCCC(C)=O)c(=O)n2C, the Potency was “inactive”.
In the case of C[N+](C)(C)CCOC(=O)CCC(=O)OCC[N+](C)(C)C, the Potency is reported as “inactive”.
In the case of O=C(O)c1ccco1, the Potency is reported as “inactive”.
With C=CCOc1ccccc1OCC(O)CNC(C)C (stereo not given) the Potency was “inactive”.
With O=C(OCCc1ccccc1)c1ccccc1 the Potency was “inactive”.
In the case of COc1ccc(C(=O)Nc2nc3ccccc3c(NCc3ccccc3)c2C#N)cc1, the Potency is reported as “inactive”.
For C/C=C/C(=O)CC, the viability change, negative = cytotoxic was 6.33% [at 13.2 µM].
For C=CCOC(=O)CCC1CCCCC1, the Potency was “inactive”.
In the case of Cc1nn(C)c(Oc2ccccc2)c1/C=N/OCc1ccc(C(=O)OC(C)(C)C)cc1, the Potency is reported as “inactive”.
With O=C(CS)Nc1ccccc1 the Potency was “inactive”.
For O=C1OC(=O)C2C3C=CC(C3)C12 (stereo not given), the Potency was “inactive”.
In the case of CCCCCCCN, the Potency is reported as “inactive”.
In the case of COc1cccc(N(C)C(=S)Oc2ccc3c(c2)CCCC3)n1, the Potency is reported as “inactive”.
In the case of COC(C)OC, the Potency is reported as “inactive”.
For O=CC1CC=CCC1 (stereo not given), the Potency was “inactive”.
For NCCCN1CCOCC1, the Potency was “inactive”.
For CC[N+]1(CC)CCC(=C(c2ccccc2)c2ccccc2)C1C (stereo not given), the Potency was “inactive”.
For CC(COCCO)OCCO (stereo not given), the Potency was “inactive”.
For CCCCCCCCCCCCCCCCCCOS(=O)(=O)O, the Potency was 34.7 µM (active).
For C[N+]1(CC2COC(c3ccccc3)(C3CCCCC3)O2)CCCCC1 (stereo not given), the Potency was “inactive”.
For CC(C)CC(=O)C1C(=O)c2ccccc2C1=O, the Potency was “inactive”.
In the case of O=[N+]([O-])c1ccc(NCCO)c(OCCO)c1, the Potency is reported as “inactive”.
For O=[N+]([O-])c1ccc2[nH]ncc2c1, the Potency was “inactive”.
For OC(CN1CCC(Cc2ccc(F)cc2)CC1)c1ccc(Cl)cc1 (stereo not given), the Potency was “inactive”.
For COc1ccc(C)cc1[N+](=O)[O-], the Potency was “inactive”.
For COc1ccc2cccc(CCNC(C)=O)c2c1, the Potency was “inactive”.
In the case of CC(=O)[O][Al], the Potency is reported as “inactive”.
With O=C1C(O)=C(O)C(=O)C(O)=C1O the Potency was “inactive”.
For CCCCCCCCCCO[C@@H]1O[C@H](CO)[C@@H](O)[C@H](O)[C@H]1O, the Potency was “inactive”.
With NCc1ccccc1Sc1ccccc1CO the Potency was “inactive”.
In the case of CCCCC1=NC2(CCCC2)C(=O)N1Cc1ccc(-c2ccccc2-c2nn[nH]n2)cc1, the Potency is reported as “inactive”.
With OC[C@H]1O[C@@H](OCCc2ccc(O)cc2)[C@H](O)[C@@H](O)[C@@H]1O the Potency was “inactive”.
For O=C(OCCCCCCOC(=O)c1ccccc1)c1ccccc1, the Potency was “inactive”.
In the case of CCCCO, the Potency is reported as “inactive”.
